For 34 molecules, cell viability results are on record in the supplement of paper PMC13094657.

Each structure is given as a SMILES string. ± gives the standard deviation of the averaged measurements.
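Also: viability of the cells left after supernatant collection, read with Deep Blue dye added for 4 h, as absorbance at 570 nm minus 600 nm.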

For the experiment, the system named is MDA-MB-231. Description: cell viability relative to vehicle unstimulated control (fraction); higher = more viable cells. The note with it: pre-treatment time: 18 h then 24 h IFNg/TNF.
`O=C(O)C1=CO[C@@H](O[C@@H]2O[C@H](CO)[C@@H](O)[C@H](O)[C@H]2O)[C@@H]2C(CO)=CC[C@H]12` [Geniposidic acid] (compound dose: 10 uM): the cell viability worked out at 1.02 ± 0.015.
For `CC(=O)O[C@H]1CC/C(C)=C/CC/C(C)=C/C[C@]2(C(C)C)CC[C@@]1(C)O2` [Incensole Acetate] (compound dose: 10 uM), the cell viability was determined as 1.11 ± 0.01.
For the molecule `C[C@@H]1O[C@@H](O[C@H]2[C@H](Oc3cc(O)c4c(c3)O[C@H](c3ccc(O)cc3)CC4=O)O[C@H](CO)[C@@H](O)[C@@H]2O)[C@H](O)[C@H](O)[C@H]1O` [Naringin] (compound dose: 10 uM), the cell viability was 1.02 ± 0.015.
Consider `CC1=CC[C@@H](C(C)(C)O)CC1` [(-)-α-terpineol] (compound dose: 10 uM), for which the cell viability is 0.979 ± 0.044.
To `CC(C)C1=C[C@H]2[C@@H](CC[C@]2(C)O)[C@](C)(O)CC1` [Alismoxide] (compound dose: 10 uM) belongs 1.01 ± 0.018.
Turning to `C=C(C)[C@@H]1CC=C(CO)CC1` [Perillyl alcohol] (compound dose: 10 uM), the cell viability amounted to 1.036 ± 0.0039.
Consider `CC1=C[C@H]2[C@@H](CC1)[C@H](C)CC[C@H]2[C@@H](C)C(=O)O` [Dihydroartemisinic acid] (compound dose: 10 uM), for which the cell viability turned out to be 1.107 ± 0.0025.
Take `OCC1=C[C@@H](O)[C@]2(O[C@@H]3O[C@H](CO)[C@@H](O)[C@H](O)[C@H]3O[C@@H]3O[C@H](CO)[C@@H](O)[C@H](O)[C@H]3O)C=CO[C@@H](O[C@@H]3O[C@H](CO)[C@@H](O)[C@H](O)[C@H]3O)[C@H]12` [Rehmannioside D] (compound dose: 10 uM): the cell viability was 1.05 ± 0.29.
To `C/C=C(\C)C(=O)O[C@H]1[C@H](O)[C@]2(COC(C)=O)[C@@H](O)C[C@]3(C)C(=CC[C@@H]4[C@@]5(C)CC[C@H](O[C@@H]6O[C@H](C(=O)O)[C@@H](O)[C@H](O)[C@H]6O)[C@@](C)(CO)[C@@H]5CC[C@]43C)[C@@H]2CC1(C)C` [Gymnemic acid I] (compound dose: 10 uM) belongs 1.1 ± 0.017; to `COc1ccc([C@H]2OC[C@H]3[C@@H]2CO[C@H]3c2ccc(O[C@@H]3O[C@H](CO)[C@@H](O)[C@H](O)[C@H]3O)c(OC)c2)cc1OC` [Phillyrin] (compound dose: 10 uM), 0.978 ± 0.024.
For the molecule `CC(C)=CC/C=C(\C)[C@H]1CC[C@]2(C)[C@@H]1[C@H](O)C[C@@H]1[C@@]3(C)CC[C@H](O[C@@H]4O[C@H](CO)[C@@H](O)[C@H](O)[C@H]4O[C@@H]4O[C@H](CO)[C@@H](O)[C@H](O)[C@H]4O)C(C)(C)[C@@H]3CC[C@]12C` [Ginsenoside Rg5] (compound dose: 10 uM), the cell viability was 0.906 ± 0.032.
`C[C@@H]1CC[C@@]2(OC1)O[C@H]1C[C@H]3[C@@H]4CC=C5C[C@@H](O[C@@H]6O[C@H](CO)[C@@H](O)[C@H](O[C@@H]7O[C@H](CO)[C@@H](O)[C@H](O)[C@H]7O)[C@H]6O[C@@H]6O[C@@H](C)[C@H](O)[C@@H](O)[C@H]6O)CC[C@]5(C)[C@H]4CC[C@]3(C)[C@H]1[C@@H]2C` [Gracillin] (compound dose: 10 uM): the cell viability was 0.0777 ± 0.08.
As for `CC1(C)CC[C@]2(C(=O)O[C@@H]3O[C@H](CO[C@@H]4O[C@H](CO)[C@@H](O)[C@H](O)[C@H]4O)[C@@H](O)[C@H](O)[C@H]3O)CC[C@]3(C)C(=CC[C@@H]4[C@@]5(C)CC[C@H](O[C@@H]6OC[C@H](O)[C@H](O)[C@H]6O)[C@@](C)(CO)[C@@H]5CC[C@]43C)[C@@H]2C1` [Asperosaponin VI] (compound dose: 10 uM), the cell viability turned out to be 0.9877 ± 0.0023.
Regarding `O=C1C[C@@H](O[C@@H]2O[C@H](CO)[C@@H](O)[C@H](O)[C@H]2O)CO1` [Kinsenoside] (compound dose: 10 uM), the cell viability turned out to be 0.971 ± 0.18.
To `CC(CCC(OC1OC(CO)C(O)C(O)C1OC1OC(CO)C(O)C(O)C1O)C(C)(C)O)C1CCC2(C)C3CC=C4C(CCC(OC5OC(COC6OC(CO)C(O)C(O)C6O)C(O)C(O)C5O)C4(C)C)C3(C)C(O)CC12C` (centres undefined) [Mogroside IV] (compound dose: 10 uM) belongs 0.996 ± 0.11; to `C=C(C)[C@@H]1CC[C@]2(C(=O)O)CC[C@]3(C)[C@H](CC[C@@H]4[C@@]5(C)CC[C@H](O[C@@H]6OC[C@H](O)[C@H](O)[C@H]6O[C@@H]6O[C@@H](C)[C@H](O)[C@@H](O)[C@H]6O)[C@@](C)(CO)[C@@H]5CC[C@]43C)[C@@H]12` [Pulchinenoside A] (compound dose: 10 uM), 1.04 ± 0.051.
To `CSC(=O)OCC1=C[C@H](O)[C@H]2C(C(=O)O)=CO[C@@H](O[C@@H]3O[C@@H](CO)[C@@H](O)[C@@H](O)[C@H]3O)[C@H]12` [Paederosidic acid] (compound dose: 10 uM) belongs 1.14 ± 0.012; to `C=C1C[C@@]23CC[C@H]4[C@@](C)(CCC[C@@]4(C)C(=O)O[C@@H]4O[C@H](CO)[C@@H](O)[C@H](O)[C@H]4O)[C@@H]2CC[C@]1(O[C@@H]1O[C@H](CO)[C@@H](O)[C@H](O)[C@H]1O[C@@H]1O[C@H](CO)[C@@H](O)[C@H](O)[C@H]1O)C3` [Stevioside] (compound dose: 10 uM), 1.05 ± 0.015.
As for `C=C1C[C@]23C[C@@]1(O)CC[C@H]2[C@@]12C=C[C@H](O)[C@@](C)(C(=O)O1)[C@H]2[C@@H]3C(=O)O` [Gibberellic acid] (compound dose: 10 uM), the figure is 0.951 ± 0.013; as for `C[C@H]1O[C@@H](O[C@H]2CC[C@@]3(C)[C@@H](CC[C@]4(C)[C@@H]3C=CC3=C5CC(C)(C)CC[C@]5(CO)[C@@H](O)C[C@]34C)[C@]2(C)CO)[C@H](O[C@@H]2O[C@H](CO)[C@@H](O)[C@H](O)[C@H]2O)[C@@H](O[C@@H]2O[C@H](CO)[C@@H](O)[C@H](O)[C@H]2O)[C@H]1O` [Buddlejasaponin IVb] (compound dose: 10 uM), 1.07 ± 0.067; as for `CC(C)c1cccc(=O)c(O)c1` [Hinokitiol] (compound dose: 10 uM), 0.9746 ± 0.0011.
With `CC1CCC2(O)C(C)(C)C3CCC2(C)C1C3` (centres undefined) [Patchouli alcohol] (compound dose: 10 uM), the cell viability amounted to 0.994 ± 0.013.
As to `CC(=O)OC(CC12C3C(C(C)C)CCC1(C)C1CCC4(CCCC42)N3C1)C(=O)C1(C)COC2(C)CCC1O2` (centres undefined) [Daphniphylline] (compound dose: 10 uM), the cell viability was determined as 1.01 ± 0.027.
Regarding `C/C1=C\C(=O)c2c(C)coc2C/C(C)=C/CC1` [Furanodienone] (compound dose: 10 uM), the cell viability was 0.949 ± 0.065.
Consider `C[C@H]1[C@@H](O)O[C@@H]2O[C@@]3(C)CC[C@H]4[C@H](C)CC[C@@H]1[C@@]24OO3` [Dihydroartemisinin] (compound dose: 10 uM), for which the cell viability stood at 0.978 ± 0.069.
To `C[C@@H]1CC[C@]2(C(=O)O[C@@H]3O[C@H](CO)[C@@H](O)[C@H](O)[C@H]3O)CC[C@]3(C)C(=CC[C@@H]4[C@@]5(C)C[C@@H](O)[C@H](O)C(C)(C)[C@@H]5CC[C@]43C)[C@@H]2[C@]1(C)O` [Rosamultin] (compound dose: 10 uM) belongs 1 ± 0.077; to `CC1(C)C[C@@H](O)[C@]2(C)CC[C@]3(C)C(=CC[C@@H]4[C@@]5(C)CC[C@H](O)[C@](C)(CO)[C@@H]5CC[C@]43C)[C@@H]2C1` [Soyasapogenol B] (compound dose: 10 uM), 1.02 ± 0.018; to `CC1(C)CC[C@]2(C(=O)O)CC[C@]3(C)C(=CC[C@@H]4[C@@]5(C)CC[C@H](O[C@@H]6O[C@H](C(=O)O)[C@@H](O)[C@H](O[C@@H]7OC[C@@H](O)[C@H](O)[C@H]7O)[C@H]6O)C(C)(C)[C@@H]5CC[C@]43C)[C@@H]2C1` [Momordin Ic] (compound dose: 10 uM), 1.07 ± 0.023.
To `C[C@@H]1O[C@@H](O[C@H]2[C@H](OC(=O)[C@]34CCC(C)(C)C[C@H]3C3=CC[C@@H]5[C@@]6(C)C[C@H](O)[C@H](O[C@@H]7O[C@H](CO)[C@@H](O)[C@H](O)[C@H]7O)C(CO)(CO)[C@@H]6CC[C@@]5(C)[C@]3(C)C[C@H]4O)OC[C@H](O)[C@@H]2O)[C@H](O)[C@H](O)[C@H]1O[C@@H]1OC[C@@H](O)[C@H](O[C@@H]2OC[C@](O)(CO)[C@H]2O)[C@H]1O` [Platycodin D] (compound dose: 10 uM) belongs 0.609 ± 0.21.
As for `C=C1C[C@@]2(O)O[C@@]3(C[C@H]2C(C)C)[C@@H](C)CC[C@@H]13` [Curcumol] (compound dose: 10 uM), the figure is 0.997 ± 0.034; as for `C[C@@H]1CC[C@]2(C(=O)O[C@@H]3O[C@H](CO)[C@@H](O)[C@H](O)[C@H]3O)CC[C@]3(C)C(=CC[C@@H]4[C@@]5(C)CC[C@H](O)[C@](C)(C(=O)O)[C@@H]5CC[C@]43C)[C@@H]2[C@]1(C)O` [Ilexsaponin A] (compound dose: 10 uM), 1.02 ± 0.016.
With `CC(C)=CCC[C@@](C)(O)[C@H]1CC[C@]2(C)[C@@H]1[C@H](O)C[C@@H]1[C@@]3(C)CC[C@H](O)C(C)(C)[C@@H]3CC[C@]12C` [(20R)-Protopanaxadiol] (compound dose: 10 uM), the cell viability turned out to be 0.9532 ± 0.0069.
In the case of `CC1(C)[C@@H](O[C@H]2O[C@H](C(=O)O)[C@@H](O)[C@H](O)[C@H]2O[C@@H]2O[C@H](C(=O)O)[C@@H](O)[C@H](O)[C@H]2O)CC[C@]2(C)[C@H]3C(=O)C=C4[C@@H]5C[C@@](C)(C(=O)O)CC[C@]5(C)CC[C@@]4(C)[C@]3(C)CC[C@@H]12` [Glycyrrhizic acid] (compound dose: 10 uM), the cell viability came to 1.05 ± 0.075.
Regarding `CC12CCC(CC1=O)C2(C)C` (centres undefined) [Camphor] (compound dose: 10 uM), the cell viability came out at 0.977 ± 0.016.
